The nature of test [1]: HepG2 liver cancer cell viability effects, profiling panel, resazurin fluorescence, 24 h, PK04 Diversity Set (AID 1172). The following applies: higher = more signal.
Test [2] is described as follows: basal S. cerevisiae growth modulation, no modifier, primary screen, OD600, strain BY4716, 24 h, basal condition (AID 1173). The following applies: OD600, 24 h, higher = more signal, called active from +8 up or from −8 down.
Test [3] in a line: MM1S myeloma cell viability, profiling panel, resazurin fluorescence, basal, 24 h, PK04 Diversity Set (AID 1174). The following applies: higher = more signal, called active from +8 up or from −8 down.
Test [4] deals with Dihydroorotate dehydrogenase (quinone), mitochondrial (Plasmodium falciparum (isolate 3D7)) (UniProt Q08210). Description: PfDHODH enzyme inhibitors, primary screen, biochemical, C-terminal His tag, absorbance 600 nm (AID 1175).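 Note: recombinant parasite enzyme with a five histidine tag at its C terminus.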 The following applies: DCIP absorbance 600 nm, higher = more signal, called active from +8 up or from −8 down.
Sequence of Dihydroorotate dehydrogenase (quinone), mitochondrial (Plasmodium falciparum (isolate 3D7)) (Q08210 whole entry, looked up): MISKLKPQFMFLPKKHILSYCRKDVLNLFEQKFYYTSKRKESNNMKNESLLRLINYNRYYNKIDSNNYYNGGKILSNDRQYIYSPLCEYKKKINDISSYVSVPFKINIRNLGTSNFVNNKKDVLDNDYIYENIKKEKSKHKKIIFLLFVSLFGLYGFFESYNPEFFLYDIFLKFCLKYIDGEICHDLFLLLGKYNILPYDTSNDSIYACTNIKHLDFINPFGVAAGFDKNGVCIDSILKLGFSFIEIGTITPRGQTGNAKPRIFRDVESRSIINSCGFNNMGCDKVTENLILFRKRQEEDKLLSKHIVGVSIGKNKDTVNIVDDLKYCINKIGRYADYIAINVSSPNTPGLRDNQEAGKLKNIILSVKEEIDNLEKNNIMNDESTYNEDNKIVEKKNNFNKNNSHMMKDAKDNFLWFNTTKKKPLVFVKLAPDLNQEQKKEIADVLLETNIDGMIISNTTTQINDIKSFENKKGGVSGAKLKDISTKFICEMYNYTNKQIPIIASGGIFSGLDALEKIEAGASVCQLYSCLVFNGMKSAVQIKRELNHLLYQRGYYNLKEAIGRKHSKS
Test [5] in a line: P. aeruginosa biofilm formation inhibitors, primary screen, strain PAO1, LB-PBS medium, absorbance 600 nm (AID 1176). The following applies: P. aeruginosa PAO1 growth/biofilm, A600, 12 h; higher = more signal.
The nature of test [6]: S. cerevisiae RM11-1a growth modifiers, primary screen, strain RM11-1a, OD600, basal, 24 h (AID 1177).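 Note: cultures grown under basal conditions with no added stressor.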 The following applies: OD600, 24 h, higher = more signal, called active from +8 up or from −8 down.
Test [7] in a line: E. coli acrAB mutant growth effects, primary screen, E. coli filamentation inducers, strain DRC39, OD650, 24 h (AID 1178).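 Note: growth measured as culture turbidity by optical density at 650 nm.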 The following applies: higher = more signal, called active from +8 up or from −8 down.
Test [8] can be described thus: E. coli acrAB mutant growth effects, primary screen, E. coli filamentation inducers, strain DRC39, OD650, 48 h (AID 1179).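 Note: screen aims at cell division blockers that make cells filament.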 The following applies: E. coli DRC39 delta-acrAB growth, higher = more signal, called active from +8 up or from −8 down.
Test [9] can be described thus: RPMI8226 myeloma cell viability, profiling panel, resazurin fluorescence, basal, 24 h, PK04 Diversity Set (AID 1180).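 Note: RPMI8826 multiple myeloma cell line at 5000 cells per well.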 The following applies: higher = more signal.
Test [10] concerns the target E3 ubiquitin-protein ligase XIAP (Homo sapiens) (UniProt P98170). The test is described as follows: XIAP binders, primary screen, biophysical, small-molecule microarray, fluorescence 635 nm (AID 1181).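 Note: score merges 667 nm emission and signal to noise over triplicate slides.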 The following applies: small-molecule microarray binding, higher = more signal.
Test [11] relates to XIP peptide (Xip251-270) binding. Description: small-molecule binders of XIP peptide, primary screen, biochemical, small-molecule microarray, fluorescence 635/667 nm, 0.1 µg/mL protein (AID 1182). The following applies: fluorescent protein binding, 635 nm, higher = more signal, called active from +8 up or from −8 down.
A further test has as its system XIP peptide (Xip251-270). Description: small-molecule binders of XIP peptide, primary screen, biochemical, small-molecule microarray, fluorescence 635/667 nm, 0.5 µg/mL protein (AID 1183). The following applies: small-molecule microarray binding, fluorescence 635 nm; higher = more signal.
Test [12] is described as follows: Plasmodium falciparum growth inhibition, primary screen, strain 3D7, DAPI fluorescence, 100 nL (AID 1184).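 Note: parasites grown inside human red blood cells in medium with human serum.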 The following applies: P. falciparum 3D7 growth, 3 d, higher = more signal.
Test [13] addresses Homeobox protein Hox-A13 (Mus musculus) (UniProt Q62424). The test is described as follows: inhibitors of HoxA13-DNA binding, primary screen, biochemical, fluorescence polarization, labeled oligonucleotide (AID 1185). The following applies: 15 min, higher = more signal, called active from +8 up or from −8 down.
Test [14] can be described thus: inhibitors of hydroxyurea-induced Chk1 phosphorylation, primary screen, imaging, HeLa, phospho-Chk1 antibody, percent positive cells (AID 1186). The following applies: hydroxyurea-induced phospho-Chk1 immunofluorescence imaging, higher = more signal.
The nature of test [15]: inhibitors of hydroxyurea-induced Chk1 phosphorylation, primary screen, imaging, HeLa, phospho-Chk1 nuclear intensity (AID 1187). The following applies: hydroxyurea-induced phospho-Chk1 immunofluorescence imaging, higher = more signal.

Molecules are shown by their SMILES. Calls of active or inactive are those of the source. Unless noted, the rule behind the calls is not given here.

Sequence of E3 ubiquitin-protein ligase XIAP (Homo sapiens) (P98170 whole entry, looked up): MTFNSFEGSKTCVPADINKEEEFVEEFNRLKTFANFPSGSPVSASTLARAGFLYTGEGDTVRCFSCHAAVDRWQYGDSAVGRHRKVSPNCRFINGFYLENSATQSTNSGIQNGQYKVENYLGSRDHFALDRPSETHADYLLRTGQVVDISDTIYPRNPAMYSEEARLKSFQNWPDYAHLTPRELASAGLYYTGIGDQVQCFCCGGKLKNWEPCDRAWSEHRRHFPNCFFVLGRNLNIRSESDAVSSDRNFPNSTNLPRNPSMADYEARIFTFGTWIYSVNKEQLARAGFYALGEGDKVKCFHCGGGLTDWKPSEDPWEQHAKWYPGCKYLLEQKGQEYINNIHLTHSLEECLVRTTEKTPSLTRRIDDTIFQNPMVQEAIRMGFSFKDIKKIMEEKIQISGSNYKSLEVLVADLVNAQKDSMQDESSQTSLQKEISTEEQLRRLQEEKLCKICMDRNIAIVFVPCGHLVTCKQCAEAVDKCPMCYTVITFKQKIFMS
Sequence of Homeobox protein Hox-A13 (Mus musculus) (Q62424 whole entry, looked up): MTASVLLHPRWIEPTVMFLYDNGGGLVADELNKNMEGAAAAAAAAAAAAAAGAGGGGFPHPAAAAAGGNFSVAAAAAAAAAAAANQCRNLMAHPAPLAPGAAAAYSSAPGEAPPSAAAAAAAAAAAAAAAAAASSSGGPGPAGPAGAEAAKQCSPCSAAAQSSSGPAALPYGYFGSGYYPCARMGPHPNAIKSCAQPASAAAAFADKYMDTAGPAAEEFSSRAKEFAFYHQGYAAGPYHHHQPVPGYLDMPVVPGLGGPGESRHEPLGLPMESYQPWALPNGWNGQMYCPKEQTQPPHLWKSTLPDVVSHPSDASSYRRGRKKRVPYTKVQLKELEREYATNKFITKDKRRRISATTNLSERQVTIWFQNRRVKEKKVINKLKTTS

On to `COc1ccc(NN2C(C(O)c3ccc(OC)cc3)C=CC3C(=O)N(C4CCCCC4)C(=O)C32)cc1` (stereo not given), for which the z-score in test [1] is 1.52; in [2] it was -0.365 (inactive); in test [3], 0.363 (inactive); in test [5] it was 1.05 (inactive); in test [6] it was 0.107 (inactive); in [7], -0.447 (inactive). Moreover, the z-score in test [8] is 0.703 (inactive); in [9], 0.346; in [12], -0.346; in [13], -4.51 (inactive); in test [14], -1.28 (inactive); in [15], -1.13 (inactive). For the same compound, the composite z-score is -0.809 (inactive) in [4], 0.229 in test [10], 1.3 (inactive) in test [11] and 0.7 with XIP peptide (Xip251-270).

Consider `C=CCNC(=O)[C@@H]1[C@H]2C(=O)O[C@H](c3ccccc3)[C@H](c3ccccc3)N2[C@H](c2ccc(O)cc2)[C@@]12C(=O)Nc1ccc(C#CC3(O)CCCCCC3)cc12`, for which the z-score in [1] is -0.285; in [2], 0.0504 (inactive); in [3], -0.205 (inactive); in [5] it was 0.498 (inactive); in [6], 0.117 (inactive); in test [7], 0.6 (inactive). For the same compound, the z-score in test [8] was 0.0092 (inactive); in test [9], -1.57; in [12] it was 0.516; in test [13] it was -3.49 (inactive); in [14], -0.326 (inactive); in [15] it was -0.0283 (inactive). Besides, the composite z-score in test [4] was 0.0708 (inactive); in test [10] it was -0.154; in test [11] it was 0.237 (inactive); with XIP peptide (Xip251-270), -0.251.

As to `COCC(=C=CC[C@@H](O)c1ccc(OCCO)cc1)C[C@@H](O)COCc1ccccc1`, the z-score in test [1] was 0.948; in [2] it was -0.81 (inactive); in test [3] it was 0.891 (inactive); in test [5] it was 0.801 (inactive); in test [6], -1.31 (inactive); in [7] it was 0.789 (inactive). Also, the z-score in test [8] was 0.859 (inactive); in test [9], 0.804; in [12], -2.96; in test [13], -4.15 (inactive); in test [14], -0.252 (inactive); in test [15], 0.483 (inactive). Also, the composite z-score is -2.32 (inactive) in test [4], 0.24 in test [10], 0.705 (inactive) in [11] and 0.181 with XIP peptide (Xip251-270).

As to `COC(=O)[C@@]1(Cc2ccccc2CN=[N+]=[N-])COC(c2ccc(OCCCO)cc2)=N1`, the z-score was -0.639 in test [1]; -5.02 (inactive) in [2]; -1.75 (inactive) in [3]; 1.07 (inactive) in [5]; 0.593 (inactive) in test [6]; 0.544 (inactive) in test [7]. The z-score was -0.74 (inactive) in [8]; -0.39 in test [9]; -1.3 in [12]; -4.77 (inactive) in test [13]; -0.184 (inactive) in test [14]; 0.0494 (inactive) in test [15]. Further, the composite z-score in test [4] was 0.37 (inactive); in test [10], -0.0582; in [11], 1.31 (inactive); with XIP peptide (Xip251-270) it was 0.871.

Turning to `CC(C)C[C@@H]1NC(=O)[C@@]23C(=O)N[C@@H](Cc4ccccc4)C2[C@H](C)[C@@]2(C)O[C@H]2C3/C=C/C/C=C\CNC(=O)[C@@H](CC(C)C)NC1=O` (stereo not given in full), the z-score in test [1] was 0.175; in [2], -1.08 (inactive); in test [3] it was -0.102 (inactive); in [5], 0.0937 (inactive); in test [6], -0.664 (inactive); in test [7], 0.495 (inactive). Moreover, the z-score in test [8] is -0.323 (inactive); in test [9], 0.292; in test [12], -0.0432; in test [13], -6.77 (inactive); in test [14] it was -0.0685 (inactive); in test [15], 0.0529 (inactive). The composite z-score in [4] was -0.0599 (inactive); in test [10], -0.0752; in [11] it was 0.549 (inactive); in the test on XIP peptide (Xip251-270), 0.414.

With `CCCC[C@@H]1C[C@H]1[C@@H](NC(=O)c1ccc(C(F)(F)F)cc1)c1ccc(C(=O)OC)cc1`, the z-score in [1] was 1.51; in [2], 0.146 (inactive); in [3], 0.444 (inactive); in [5] it was 1.02 (inactive); in test [6], 1.02 (inactive); in test [7], 0.909 (inactive). The z-score in [8] is 0.787 (inactive); in test [9], 0.971; in test [12], -0.557; in test [13], -0.759 (inactive); in [14] it was 0.894 (inactive); in [15], 0.397 (inactive). Further, the composite z-score in test [4] is -0.0667 (inactive); in test [10], 0.209; in test [11] it was -0.0437 (inactive); in the test on XIP peptide (Xip251-270) it was 0.368.

Turning to `CCOC(=O)C1=CC[C@@H](c2ccc(F)cc2)N(S(=O)(=O)c2ccc(C)cc2)[C@H]1c1ccc([N+](=O)[O-])cc1`, the z-score in test [1] is 1.09; in [2] it was 1.18 (inactive); in test [3], 0.0003 (inactive); in test [5], 0.0362 (inactive); in [6], 0.248 (inactive); in test [7] it was 0.253 (inactive). Besides, the z-score was 0.321 (inactive) in test [8]; -0.678 in test [9]; -1.8 in [12]; 0.532 (inactive) in [13]; 0.355 (inactive) in [14]; 0.593 (inactive) in test [15]. The composite z-score in test [4] is -0.554 (inactive); in [10], 0.0077; in test [11], 0.1 (inactive); in the test with XIP peptide (Xip251-270), 0.559.

Turning to `COCCOC(=O)N1C(=O)[C@@]2(c3cc(C#CC4(O)CCCCCC4)ccc31)[C@H](c1ccc(OCCO)cc1)N1[C@H](c3ccccc3)[C@H](c3ccccc3)OC(=O)[C@H]1[C@@H]2C(N)=O`, the z-score in test [1] is -0.776; in test [2] it was 0.581 (inactive); in test [3], -3.25 (inactive); in test [5], 1.84 (inactive); in test [6], 1.89 (inactive); in [7], -0.236 (inactive). Besides, the z-score in [8] is -0.635 (inactive); in [9], -3.62; in test [12], -2.02; in test [13] it was -1.87 (inactive); in test [14], -0.0641 (inactive); in [15] it was -0.215 (inactive). For the same compound, the composite z-score in test [4] is -0.259 (inactive); in test [10], -0.142; in [11], 0.539 (inactive); in the test on XIP peptide (Xip251-270) it was 0.849.

Regarding `C=C(CCCC)/C(=C/C[C@H](OC(C)=O)c1cccc(OCCO)c1)c1cc(C(=O)OC)ccc1OC`, the z-score was 2.33 in [1]; -0.456 (inactive) in [2]; 1.44 (inactive) in test [3]; 0.473 (inactive) in [5]; -0.515 (inactive) in test [6]; 1.85 (inactive) in test [7]. Further, the z-score in test [8] is 1.34 (inactive); in test [9] it was 1.43; in [12], -2.35; in test [13] it was -4.24 (inactive); in test [14] it was 0.0786 (inactive); in [15], 0.307 (inactive). The composite z-score in test [4] is -0.989 (inactive); in [10], -0.0297; in [11], 0.0894 (inactive); in the test on XIP peptide (Xip251-270), -0.185.

With `CCc1cccc(NC(=O)O[C@H]2[C@H](OC(=O)Nc3ccc4c(c3)OCO4)[C@H](OC(=O)Nc3ccc4c(c3)OCO4)[C@@H](OC)O[C@@H]2CO)c1`, the z-score in test [1] is -0.585; in test [2], 0.613 (inactive); in test [3], -1.44 (inactive); in test [5], 0.317 (inactive); in [6], 1.97 (inactive); in test [7], 1.65 (inactive). Further, the z-score in [8] is 0.853 (inactive); in [9], -1.47; in test [12] it was -2.26; in [13], -9.9 (active); in test [14] it was -0.392 (inactive); in [15], -0.0612 (inactive). Also, the composite z-score in test [4] is -1.12 (inactive); in test [10] it was -0.184; in [11], 2.3 (inactive); in the test with XIP peptide (Xip251-270), 0.791.

The values are drawn from PubChem BioAssay.
